Laboratory results published in the supplement of paper PMC9950053.
Counter-ions that a name gives are not always drawn.

tested on: Danio rerio larvae (5 dpf); assay: 1-h baseline activity (% time moving, periods 1-6) minus DMSO control (percentage points); higher = more locomotor activity than DMSO larvae; details: 10 µM; exposure time: 3 h pre-incubation + 3 h imaging
Method: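 Wild-type 5 dpf zebrafish larvae (n=48 per drug, 96-well plates, 28.5 °C) were exposed to Tocris FDA-approved library compounds at 10 µM (0.1% DMSO) for 3 h before and 3 h during imaging. Images were taken every 6 s during visual (moving coloured lines) and acoustic stimuli, and larvae were tracked with the DeepLabCut-based Z-LaP Tracker. Each behavioural measure is the treated-group mean minus the DMSO vehicle control mean (n=844), in percentage points. This mapping covers compounds with 4-character plate codes.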

Compound | 1-h baseline activity
CN1C[C@H](C(=O)N[C@]2(C)O[C@@]3(O)[C@@H]4CCCN4C(=O)[C@H](Cc4ccccc4)N3C2=O)C[C@@H]2c3cccc4[nH]cc(c34)C[C@H]21 [Dihydroergotamine mesylate] | 1.07
CC[C@@H](C(N)=O)N1CCCC1=O [Levetiracetam] | 5.78
CC(O)(CS(=O)(=O)c1ccc(F)cc1)C(=O)Nc1ccc(C#N)c(C(F)(F)F)c1 (stereo unspecified) [Bicalutamide] | 3
CCN(C)C(=O)Oc1cccc([C@H](C)N(C)C)c1 [Rivastigmine tartrate] | 7.3
C=CCN1C[C@H](C(=O)N(CCCN(C)C)C(=O)NCC)C[C@@H]2c3cccc4[nH]cc(c34)C[C@H]21 [Cabergoline] | -9.92
CC(C)C[C@H]1C(=O)N2CCC[C@H]2[C@]2(O)O[C@](NC(=O)[C@@H]3C=C4c5cccc6[nH]c(Br)c(c56)C[C@H]4N(C)C3)(C(C)C)C(=O)N12 [Bromocriptine mesylate] | 16.1
N[C@@H]1C[C@H]1c1ccccc1 [Tranylcypromine hydrochloride] | -14.7
Cc1cccc([C@H](C)c2c[nH]cn2)c1C [Dexmedetomidine hydrochloride] | -27.3
COc1cc2c(cc1OC)C1CC(=O)C(CC(C)C)CN1CC2 (stereo unspecified) [Tetrabenazine] | -0.785
O=c1[nH]c2ccccc2n1C1CCN(CCCC(c2ccc(F)cc2)c2ccc(F)cc2)CC1 [Pimozide] | -18.2
C=C1C[C@@H]2[C@H](CC[C@]3(C)C(=O)CC[C@@H]23)[C@@]2(C)C=CC(=O)C=C12 [Exemestane] | -19.5
